Common to all, as to assay: qHTS profiling for inhibitors of Plasmodium falciparum proliferation (AID 504749); also: nearly all actives have a fitted effect of over 60% in size
Conditions in all cases: P. falciparum in erythrocytes, SYBR Green DNA, 72 h; series mostly up to 28.7 µM

Assay [1] concerns N140. In outline:
(§1)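 Readout was DNA-dye fluorescence from lysed cultures, ex 485/em 535 nm. Parasitized red cells had grown 72 h with compound; data scaled between 0.29 uM artemisinin and DMSO wells and corrected using vehicle-only plates.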

Assay [2] relates to P93_24. In outline: as §1
The subject of assay [3] is P94_40. The method, boiled down: as §1
The test system of assay [4] is PAD. In outline: as §1
Assay [5] deals with PC15. In outline: as §1
Assay [6] has as its system PC26. In outline:
as §1

In assay [7] the test system is PC49. In outline:
as §1

The subject of assay [8] is SC27B. In outline:
as §1

Assay [9] deals with TAB109. In outline: as §1
Assay [10] has as its system TAB113. The method, boiled down: as §1

Results filed as inconclusive are left out. Activity calls are given as the source filed them. Calls follow the shape of the dose curve; as a rule, active = well fitted inhibition curve with a large enough effect; inconclusive = small, poorly fitted or top-dose-only effect; inactive = flat fitted curve, though single readings scatter. Peptide text beside a SMILES is read from it.
Potency is read from the fitted curve at half-maximal effect.

Regarding `CC1=C(/C=C/C(C)=C/C=C/C(C)=C/C=C/C=C(C)/C=C/C=C(C)/C=C/C2=C(C)CCCC2(C)C)C(C)(C)CCC1`, the Potency entry in [1], in assay [2], in assay [3], in [4], in assay [5] and in [6] was “inactive” in each case. Besides, the Potency result in [7], in assay [8], in assay [9] and in assay [10] was “inactive” throughout.

`COc1ccc2c3c1O[C@H]1C[C@@H](O)C=C[C@@]31CCN(C)C2`: the Potency entry in [1], in assay [2], in assay [3], in [4], in assay [5] and in assay [6] was “inactive” each time. In addition, the Potency result in [7], in assay [8], in assay [9] and in [10] was “inactive” in each case.

On to `C[C@H]1C[C@H]2[C@@H]3CCC4=CC(=O)C=C[C@]4(C)[C@@]3(F)[C@@H](O)C[C@]2(C)[C@@]1(O)C(=O)CO`, for which the Potency result in [1], in assay [2], in assay [3], in assay [4], in [5] and in assay [6] was “inactive” throughout. The Potency result in assay [7], in assay [8], in assay [9] and in assay [10] was “inactive” in each case.

Regarding `CC(=O)N[C@@H](CC(=O)O)C(=O)N[C@@H](CCC(=O)O)C(=O)O` (Ac-Asp-Glu-OH), the Potency result in assay [1], in assay [2], in assay [3], in assay [4], in assay [5] and in assay [6] was “inactive” in each case. Also, the Potency entry in assay [7], in assay [8], in assay [9] and in assay [10] was “inactive” throughout.

In the case of `O=S(=O)(O)c1ccc2c(N=Nc3ccc(S(=O)(=O)O)c4ccccc34)c(O)c(S(=O)(=O)O)cc2c1`, the Potency result in assay [1], in assay [2], in [3], in assay [4], in assay [5] and in assay [6] was “inactive” throughout. For the same compound, the Potency result in assay [7], in [8], in [9] and in assay [10] was “inactive” each time.

For the compound `O=C(COc1ccc(Cl)cc1)OCCNC12CC3CC(CC(C3)C1)C2`, the Potency result in [1], in [2], in assay [3], in [4], in assay [5] and in assay [6] was “inactive” throughout. The Potency result in assay [7], in assay [8], in [9] and in assay [10] was “inactive” throughout.

For `COC(=O)CCC(=O)CN`, the Potency result in assay [1], in assay [2], in [3], in assay [4], in [5] and in [6] was “inactive” in each case. Also, the Potency result in assay [7], in [8], in assay [9] and in assay [10] was “inactive” each time.

`CC(NNC(=O)c1ccccc1)c1ccccc1` (stereo not given): the Potency result in assay [1], in assay [2], in assay [3], in assay [4], in assay [5] and in assay [6] was “inactive” each time. Also, the Potency entry in [7], in assay [8], in [9] and in assay [10] was “inactive” throughout.

Regarding `CC(O)CO` (stereo not given), the Potency entry in [1], in assay [2], in assay [3], in assay [4], in assay [5] and in [6] was “inactive” each time. The Potency entry in [7], in assay [8], in [9] and in assay [10] was “inactive” throughout.

Regarding `IC(I)I`, the Potency result in [1], in [2], in assay [3], in assay [4], in assay [5] and in [6] was “inactive” throughout. For the same compound, the Potency entry in [7], in [8], in [9] and in assay [10] was “inactive” in each case.

As for `CCCC(=O)O[C@]1(C(=O)CCl)[C@H](C)C[C@@H]2[C@H]3CCC4=CC(=O)C=C[C@]4(C)[C@@]3(F)C(=O)C[C@@]21C`, the Potency is 3.16 µM (active) in [1]; 3.98 µM (active) in assay [2]; 4.47 µM (active) in assay [3]; 4.47 µM (active) in [4]; 3.55 µM (active) in assay [5]; 3.01 µM (active) in assay [6]. Further, the Potency is 10 µM (active) in [7], 2.82 µM (active) in assay [8], 3.16 µM (active) in assay [9] and 2.51 µM (active) in assay [10].

`CCNC(=O)[C@@H]1CCCN1C(=O)[C@H](CCCN=C(N)N)NC(=O)[C@H](CC(C)C)NC(=O)[C@@H](Cc1c[nH]c2ccccc12)NC(=O)[C@H](Cc1ccc(O)cc1)NC(=O)[C@H](CO)NC(=O)[C@H](Cc1c[nH]c2ccccc12)NC(=O)[C@H](Cc1cnc[nH]1)NC(=O)[C@@H]1CCC(=O)N1`: the Potency in assay [1] is 4.47 µM (active); in assay [2] it was 3.16 µM (active); in assay [3], 7.94 µM (active); in assay [4] it was 2.24 µM (active); in [5], 3.55 µM (active); in assay [6], 3.38 µM (active). Also, the Potency is 2.82 µM (active) in [7], 6.31 µM (active) in assay [8], 4.47 µM (active) in assay [9] and 8.91 µM (active) in assay [10].

On to `CCC(=O)NCCC1CCc2ccc3c(c21)CCO3` (stereo not given), for which the Potency result in [1], in [2], in [3], in [4], in assay [5] and in [6] was “inactive” each time. For the same compound, the Potency result in assay [7], in [8], in assay [9] and in assay [10] was “inactive” throughout.

Take `CC1=C(/C=C/C(C)=C/C=C/C(C)=C/C=C/C=C(C)/C=C/C=C(C)/C=C/C2=C(C)C(=O)CCC2(C)C)C(C)(C)CCC1=O`: the Potency entry in assay [1], in assay [2], in assay [3], in assay [4], in [5] and in assay [6] was “inactive” in each case. Further, the Potency entry in [7], in assay [8], in assay [9] and in [10] was “inactive” throughout.

Regarding `CC(C(=O)O)c1ccc(N2Cc3ccccc3C2=O)cc1` (stereo not given), the Potency entry in assay [1], in assay [2], in assay [3], in assay [4], in assay [5] and in assay [6] was “inactive” throughout. Moreover, the Potency result in [7], in assay [8], in [9] and in [10] was “inactive” each time.

For `Nc1c(Br)cc(Br)cc1CNC1CCC(O)CC1` (stereo not given), the Potency result in assay [1], in [2], in assay [3], in [4], in assay [5] and in [6] was “inactive” each time. The Potency entry in assay [7], in assay [8], in assay [9] and in [10] was “inactive” throughout.

Regarding `Nc1ncnc2c1ncn2[C@@H]1O[C@H](COP(=O)(O)OP(=O)(O)OP(=O)(O)O)[C@@H](O)[C@H]1O`, the Potency entry in assay [1], in assay [2], in assay [3], in [4], in assay [5] and in [6] was “inactive” in each case. Besides, the Potency entry in assay [7], in [8], in assay [9] and in [10] was “inactive” throughout.

Source of the values: PubChem BioAssay (NCATS).
